CHRM1 antagonist – antagonists of human M1 muscarinic receptor | P11229 | CHO-K1 hM1, Fluo-8 calcium fluorescence, ACh EC80 antagonist | inhibition, % at 3 µM | 360,000 compounds, 1.3% hits | AID 588852;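 active = percent inhibition above its own plate's cutoff, namely the mean of that plate's compound wells plus 3 SD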;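 also: peak over basal fluorescence ratio during 140 s after agonist addition; 0% = ACh EC80 plus DMSO and 100% = DMSO alone without agonist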
Target sequence (P11229 whole entry, looked up): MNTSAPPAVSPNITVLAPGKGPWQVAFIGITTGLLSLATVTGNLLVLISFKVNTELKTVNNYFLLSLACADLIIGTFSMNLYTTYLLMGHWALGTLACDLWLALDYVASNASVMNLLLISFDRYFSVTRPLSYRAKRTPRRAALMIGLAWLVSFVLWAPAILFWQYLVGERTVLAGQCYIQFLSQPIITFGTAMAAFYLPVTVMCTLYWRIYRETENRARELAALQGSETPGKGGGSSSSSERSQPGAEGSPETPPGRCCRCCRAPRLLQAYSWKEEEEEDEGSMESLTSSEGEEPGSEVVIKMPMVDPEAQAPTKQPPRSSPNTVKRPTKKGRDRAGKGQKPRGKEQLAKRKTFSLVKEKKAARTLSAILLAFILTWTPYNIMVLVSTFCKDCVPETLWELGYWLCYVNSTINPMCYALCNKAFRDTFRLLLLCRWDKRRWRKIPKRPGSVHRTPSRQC
M1 ag parental – M1 agonist counterscreen hit in parental CHO-K1 cells | Fluo-8 calcium fluorescence; scaled to maximal ATP response, vehicle zero | activation, % at 3 µM | 360,000 compounds, 0.48% hits; in the data active = activation above about 15%;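 also: untransfected CHO-K1 host cells lacking M1 receptor as counterscreen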
CHO-K1 Ca antag – M1 antagonist counterscreen hit in parental CHO-K1 cells | inhibition, % at 3 µM | ATP-induced calcium, Fluo-8 fluorescence | AID 602250 | 360,000 compounds, 0.6% hits;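 active = inhibition above a per-plate cutoff, the plate's mean sample inhibition plus 3 SD, cut at about 24% in these data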;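 also: 0% = DMSO plus EC80 ATP and 100% = DMSO alone without ATP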
CHRM1 agonist – agonists of human M1 muscarinic receptor; 360,000 compounds, 0.33% hits; AID 588814; activation, % at 3 µM; CHO-K1 hM1, Fluo-8 calcium fluorescence, agonist mode; 0% DMSO, 100% acetylcholine EC100; P11229;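 active = activation above the run's mean compound activation plus 3 SD, cut at about 16% in these data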;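 also: peak over basal fluorescence ratio within a 140 s kinetic read after compound addition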
CHO-K1 Ca PAM – M1 PAM counterscreen hit in parental CHO-K1 cells; ATP EC20, Fluo-8 calcium fluorescence; 0% at ATP EC20, 100% at ATP max; activation, % at 3 µM; 360,000 compounds, 0.02% hits;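 active = activation above the run cutoff, the mean activation of all test compounds plus 3 SD, cut at about 40% in these data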;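 also: peak over basal fluorescence ratio in a 140 s read after ATP addition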
M1 PAM – potentiates human M1 receptor response to acetylcholine. P11229. CHO-K1 hM1, Fluo-8 calcium fluorescence, ACh EC20; 0% = ACh EC20, 100% = maximal ACh. activation, % at 3 µM. 360,000 compounds, 0.088% hits. AID 588819; in the data active = activation above about 19%, passing the limit was not always enough
Active calls of the source: *. Most compounds without a hit are left out; they make up all but 2.4% or so of the library.

SMILES	CHRM1 antagonist	M1 ag parental	CHO-K1 Ca antag	CHRM1 agonist	CHO-K1 Ca PAM	M1 PAM
Cc1cc(C)c(C)c(OCCCCN(C)Cc2ccccc2)c1	65*	3	-4	-7	24	-29
CC12CCC(=O)C=C1CCC1C2CCC2(C)C(C(=O)CO)CC(O)C12 (stereo not drawn)	-18	2	-9	0	8	5
CC(C)CCC(C)NC(=O)CN1C(=O)NC(C)(c2ccc3ccccc3c2)C1=O (stereo not drawn)	-5	2	-2	25*	-4	13
CC1CC(C)CN(C(=O)c2cccc(S(=O)(=O)N(C)c3ccccc3)c2)C1 (stereo not drawn)	-11	4	-4	-2	6	8
CCOC(=O)C1=C(C)N(CC(C)C)C(=O)/C1=C\c1ccc(OCC(=O)Nc2ccccc2)cc1	34*	1	-1	-4	13	-20
Cc1c(NC(=O)c2ccc(S(=O)(=O)N3CC(C)OC(C)C3)cc2)c(=O)n(-c2ccccc2)n1C (stereo not drawn)	-6	12	32*	-12	-8	12
O=C1OC(N2C(=O)CC[C@H]2C(=O)NCC2CCCO2)c2ccccc21 (stereo partly drawn)	102*	1	8	-4	12	2
Cc1c(N=CN2CCOCC2)c(=O)n(C)c(=O)n1C	-7	17*	1	0	3	6
COc1cc(S(=O)(=O)N2CCN(C(=O)c3ccco3)CC2)c(OC)cc1C	78*	1	-7	0	17	7
Cc1cc(C)c2c(CN3CCN(Cc4ccccc4)CC3)cc(=O)oc2c1	28	17*	-2	-1	-4	-20
O=C(Nc1ccc(Cl)cc1)c1ccc(CN2CCc3ccccc3C2)cc1	7	2	-2	-8	6	-10
CC(C)CC1C(=O)N(Cc2cn(CCC3OCCCO3)nn2)CCS(=O)(=O)N1Cc1ccc(-c2cccc(N(C)C)c2)cc1 (stereo not drawn)	2	1	-10	-2	28	0
CCC1CCCCN1S(=O)(=O)c1ccc(NC(=O)c2ccncc2)cc1 (stereo not drawn)	34*	16*	12	4	-14	-13
COc1ccc(-c2c[n+]3c(n2-c2ccccc2)CCCCC3)cc1	7	0	-3	-11	16	-1
Cc1ccc(NC(=O)CN2CCN(C(=O)c3ccco3)CC2)cc1	-8	2	-22	-6	17	3
COc1ccc(CN(C)C(=O)[C@H]2O[C@@H](n3ccc(=O)[nH]c3=O)[C@H](O)[C@@H]2O)cc1OC	-7	0	14	8	-7	2
Cc1nc2cc(NC(=O)Nc3cccc4ccccc34)ccc2n1C	-5	1	-14	-7	24	6
c1ccc(CNc2nc(NCc3ccccc3)c3sccc3n2)cc1	56*	28*	14	32*	-12	-31
O=C(CSc1nc(=O)n(CCCN2CCOCC2)c2c1CCCC2)Nc1cccc([N+](=O)[O-])c1	26	4	-1	-9	12	-16
Cc1cc(C)c(CN2CCN(CCCn3ccc(NC(=O)OCc4ccccc4)nc3=O)CC2)c(C)c1	42*	2	-13	-4	30	-28
N#Cc1c(Nc2cccc(F)c2)sc2c(O)cc(=O)[nH]c12	-3	1	-12	-6	21	9
Cc1ccc(S(=O)(=O)Nc2cc(=O)[nH]c(SCc3ccc(Cl)cc3)n2)cc1	1	1	-10	39*	14	-15
CCOc1ccccc1OC(=O)c1ccco1	12	0	27*	-1	-6	3
Cc1cccc(C)c1NC(=O)COC(=O)c1cccc2c1C(=O)c1ccccc1C2=O	5	1	-6	-5	1	-1
COc1cccc(CC(=O)NN2C(=O)NC3(CCCCC3)C2=O)c1	-4	0	-7	1	-2	6
O=C(Cc1cccs1)Nn1c(Cc2cccs2)nc2ccccc2c1=O	18	0	30*	-7	-13	-5
OC(c1cccs1)(c1cccs1)C1C[N+]2(CF)CCC1CC2 (stereo not drawn)	83*	1	-5	-8	22	-22
